# Test results as given in PubChem BioAssay (NCI).
# The panel holds about 83,000 compounds, 20% with a hit somewhere; the sample as a whole holds those more often.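 The test compound was applied at a single concentration to cells in 96-well plates for 48 hours, and percent growth was recorded.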 Unmarked numbers belong to inactive results. The source made the active and inactive calls. Rule for the calls: active = growth percent below 10; inactive = the rest.
# What was measured:
# Assay in all cases: NCI-60 one-dose screen, 48 h (100 = growth as untreated, 0 = no growth, -100 = all killed)
# SR leukemia = conditions: 10 µM
# RPMI-8226 leukemia = conditions: 10 µM
# OVCAR-8 ovarian = conditions: 10 µM
# OVCAR-5 ovarian = conditions: 10 µM
# OVCAR-4 ovarian = conditions: 10 µM
# IGROV1 ovarian = conditions: 10 µM
# OVCAR-3 ovarian = conditions: 10 µM
# HS 578T breast = conditions: 10 µM
# NCI/ADR-RES ovarian = conditions: 10 µM
# T-47D breast = conditions: 10 µM
# BT-549 breast = conditions: 10 µM
# MDA-MB-435 melanoma = conditions: 10 µM
# SW-620 colon = conditions: 10 µM
# MCF7 breast = conditions: 10 µM unless noted
# HCT-116 colon = conditions: 10 µM
# HCC-2998 colon = conditions: 10 µM
# KM12 colon = conditions: 10 µM
# SK-OV-3 ovarian = conditions: 10 µM
Compound,growth (SR leukemia),growth (RPMI-8226 leukemia),growth (OVCAR-8 ovarian),growth (OVCAR-5 ovarian),growth (OVCAR-4 ovarian),growth (IGROV1 ovarian),growth (OVCAR-3 ovarian),growth (HS 578T breast),growth (NCI/ADR-RES ovarian),growth (T-47D breast),growth (BT-549 breast),growth (MDA-MB-435 melanoma),growth (SW-620 colon),growth (MCF7 breast),growth (HCT-116 colon),growth (HCC-2998 colon),growth (KM12 colon),growth (SK-OV-3 ovarian)
COCCCC/C(=N\OCCN)c1ccc(C(F)(F)F)cc1,85.8%,100%,102%,92.5%,110%,105%,105%,97.6%,102%,86.4%,107%,99.4%,97.1%,108%,101%,116%,107%,–
O=C(O)c1ccccc1NCc1ccco1,87.8%,79.1%,94.2%,93.1%,99.1%,–,111%,107%,94.5%,103%,101%,119%,102%,97.4%,105%,80.9%,117%,109%
CCn1c(=O)n(C)c2c(=O)n(C)c(=O)n(C)c21,101%,106%,101%,108%,111%,–,–,110%,105%,98%,101%,98.6%,107%,103%,109%,–,–,106%
CC(C)=NNC(N)=S,86.7%,67.8%,72.4%,89%,59.4%,–,37.2%,84.3%,47.3%,44.1%,88.3%,80.2%,68.7%,7% (active),21.4%,105%,94.9%,115%
Nc1ccc(CC(=O)O)c(N)c1,95.2%,104%,106%,96.1%,98.6%,106%,97.2%,96.7%,96.5%,117%,105%,97.6%,100%,99.3%,103%,104%,93.5%,–
COC1=CC(=O)c2nc(Cl)ccc2C1=O,5.55% (active),3.41% (active),7.95% (active),11.6%,-97% (active),20.4%,-2.3% (active),74.7%,5.5% (active),-38.7% (active),106%,-42.1% (active),-59.8% (active),-56.8% (active),-32.7% (active),100%,91.3%,–
CCS(=O)(=O)c1cc(=O)[nH]c(=O)[nH]1,57.6%,124%,114%,106%,102%,136%,112%,113%,103%,114%,115%,86.7%,112%,106%,104%,116%,107%,–
C=CC(O)CCC (stereo not drawn),92.4%,103%,101%,103%,95.6%,–,113%,110%,103%,113%,112%,90.4%,101%,95.3%,112%,113%,109%,108%
Cc1nc2ccccc2c(C(=O)O)c1O,95.6%,179%,102%,91.4%,116%,–,113%,88.1%,94.5%,91.3%,–,112%,110%,103%,88.3%,89%,120%,95.3%
Cc1ccc(Cl)cc1N1C(=O)CC(Sc2ccccc2N)C1=O (stereo not drawn),101%,91.3%,87.8%,105%,101%,–,–,–,101%,103%,111%,102%,108%,90.2%,111%,101%,112%,102%
Cc1cc(C)cc(NCCC#N)c1,107%,106%,126%,112%,102%,–,105%,134%,110%,107%,123%,111%,102%,101%,106%,109%,107%,106%
Cc1cc2nc(CO)[nH]c2cc1C,122%,87.9%,101%,100%,103%,108%,105%,151%,107%,124%,105%,109%,103%,120%,108%,109%,103%,–
O=C1Cc2cc(O)ccc2O1,91.8%,96.1%,102%,113%,118%,104%,120%,119%,107%,101%,109%,105%,113%,101%,101%,105%,112%,–
O=[N+]([O-])c1cccc(C(F)(F)F)c1,127%,107%,106%,97%,103%,105%,117%,103%,106%,105%,103%,107%,92.6%,85.4%,99.1%,103%,119%,–
O=[N+]([O-])c1ccc(N=Nc2ccccc2)cc1,97.9%,98%,104%,97.7%,107%,–,107%,119%,94.8%,87.4%,87.2%,110%,115%,109%,97.1%,104%,96.2%,113%
NC(C(=O)O)C(O)c1ccco1 (stereo not drawn),112%,101%,103%,108%,114%,–,117%,107%,112%,98%,109%,107%,102%,95.2%,–,107%,107%,107%
O=C1OC[C@H]2[C@H](c3ccc(O)c(O)c3)c3cc(O)c(O)cc3C[C@H]12,330%,167%,127%,100%,110%,–,–,111%,-28.4% (active),131%,134%,121%,107%,121%,103%,–,112%,135%
COc1cc(C2c3cc4c(cc3C3OC(=O)C2C3CO)OCO4)cc(OC)c1OC (stereo not drawn),4.01% (active),18.3%,3.3% (active),27.1%,28.3%,13.7%,-21.9% (active),33.8%,-2.7% (active),70.6%,-24.4% (active),-45% (active),23.1%,17%,7.29% (active),19%,–,–
C/C(=C\c1cc(Cl)ccc1OCC(=O)O)[N+](=O)[O-],113%,81.5%,100%,106%,111%,–,109%,93.5%,102%,85.9%,117%,105%,114%,90.4%,109%,111%,105%,97.7%
